Experimental data taken from PubChem BioAssay (NCI).
The panel holds about 83,000 compounds, 20% with a hit somewhere; the sample as a whole holds those more often.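 Interpretation: 100, growth as untreated; towards 0, rising growth inhibition; 0, no net growth; 0 to -100, cell death. Compounds scoring below 10 were considered active.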 Unmarked numbers belong to inactive results. The source made the active and inactive calls.

Legend:
Assay in all cases: NCI-60 one-dose screen, 48 h (100 = growth as untreated, 0 = no growth, -100 = all killed)
Settings in all cases: 10 µM unless noted
[1] = system: DU-145 prostate
[2] = system: K-562 leukemia
[3] = system: MALME-3M melanoma
[4] = system: MDA-MB-231 breast
[5] = system: RXF 393 renal
[6] = system: SF-268 CNS
[7] = system: SF-295 CNS
[8] = system: SF-539 CNS
[9] = system: UACC-257 melanoma
[10] = system: M14 melanoma
[11] = system: HCT-15 colon
[12] = system: HT29 colon
[13] = system: SNB-75 CNS
[14] = system: SNB-19 CNS
[15] = system: U251 CNS
[16] = system: PC-3 prostate
[17] = system: SK-MEL-5 melanoma
[18] = system: UACC-62 melanoma
[19] = system: LOX IMVI melanoma
[20] = system: SK-MEL-28 melanoma

SMILES	growth [1]	growth [2]	growth [3]	growth [4]	growth [5]	growth [6]	growth [7]	growth [8]	growth [9]	growth [10]	growth [11]	growth [12]	growth [13]	growth [14]	growth [15]	growth [16]	growth [17]	growth [18]	growth [19]	growth [20]
COc1cc(C2CC(C3C(=O)N(C)C(=O)N(C)C3=O)=NN2C=O)cc(OC)c1OC (stereo not given)	111%	88%	109%	103%	109%	102%	98.1%	104%	78.3%	84%	102%	76.2%	94.8%	100%	96.3%	75.9%	113%	93.9%	97.7%	108%
Cc1sc2nc(NCCc3cccs3)[nH]c(=O)c2c1C	94.7%	82.5%	98.7%	92.5%	78.9%	95.4%	82.8%	91.4%	72%	82.9%	59.6%	85.1%	90.1%	90.2%	75.8%	71.9%	90.8%	63.1%	88.7%	100%
O=C(c1ccccc1)C(CN1CCCCC1)c1ccccc1 (stereo not given)	23.2%	0.176% (active)	-3.92% (active)	22.6%	42.4%	58.6%	98.8%	-15.7% (active)	25.6%	-74.3% (active)	-22% (active)	-13.4% (active)	63.4%	78.5%	15.9%	49.8%	58.8%	25.8%	-94.9% (active)	58.8%
Cc1cc(=O)[nH]c(/C(=N/Nc2ccccc2)C(=O)c2ccc(Cl)cc2)n1	105%	52.7%	114%	102%	28.5%	117%	75.7%	92.3%	103%	97.1%	112%	105%	128%	95.5%	107%	92.6%	92.4%	92%	98.9%	110%
COc1cc(C2=NN(C=O)C(c3cccc(Nc4ccnc5cc(Cl)ccc45)c3)C2)cc(OC)c1OC (stereo not given)	80.2%	46.5%	89.3%	76.5%	72.2%	74.2%	66.8%	91.7%	73.2%	64.1%	52.4%	22%	74.3%	76.2%	66.8%	42.7%	68.1%	96.4%	54.5%	90.6%
COc1cccc(/C=N\NC(=O)c2ccncc2)c1O	51.7%	71.2%	68.3%	47.1%	57.3%	42.2%	55.8%	55.7%	49.6%	34.4%	23.9%	67.6%	57.1%	52.6%	31.6%	47.1%	58.8%	41.2%	15.2%	69.6%
ICCC(c1ccccc1)(c1ccccc1)c1ccccc1	79.1%	-9.2% (active)	-43.4% (active)	41.7%	28.4%	62.7%	51.3%	10.6%	-62.8% (active)	-76.2% (active)	27.7%	2.63% (active)	50.3%	65.3%	23%	49.4%	-49.5% (active)	-35.3% (active)	16.3%	-70% (active)
COc1cc(/C=C2\CN(C)CC3=C2Nc2nc(SC)[nH]c(=O)c2C3c2cc(OC)c(OC)c(OC)c2)cc(OC)c1OC (stereo not given)	7.76% (active)	8.74% (active)	81.2%	37.6%	69.7%	37.4%	63.8%	34.8%	53.9%	24.3%	36.6%	15%	27.8%	66.8%	20.6%	68%	58.2%	30%	3.87% (active)	44.9%
O=C(CC1Sc2ccccc2NC1=O)NNc1cccc(Cl)c1Cl (stereo not given)	108%	89.1%	54.6%	83.5%	97.6%	91.4%	92.4%	67.3%	99.1%	112%	97.1%	93.4%	92.2%	77.7%	83.7%	70.9%	85.5%	85.1%	88.8%	101%
CCOc1cc(/C=C/C(=O)CC(=O)/C=C/c2ccc(OC(=O)CNCCN(CC)CC)c(OCC)c2)ccc1OC(=O)CNCCN(CC)CC	-44.3% (active)	-10.8% (active)	-39.9% (active)	5.09% (active)	-79.4% (active)	3.21% (active)	-18.4% (active)	-58.1% (active)	23.6%	-14.5% (active)	-59.1% (active)	-88% (active)	-15.1% (active)	11.4%	-60.1% (active)	-18.5% (active)	-90.1% (active)	-70.9% (active)	-82.3% (active)	-57.1% (active)
CC1CN(/N=C/c2ccc([N+](=O)[O-])o2)C(=N)O1 (stereo not given)	121%	108%	78.8%	102%	102%	90.1%	88.9%	96.9%	99.5%	106%	97.8%	108%	105%	99.7%	101%	89.5%	93.4%	92.7%	95.4%	115%
CN1C(=O)C(C2=NN(C=O)C(c3ccc(F)cc3)C2)C(=O)N(C)C1=O (stereo not given)	106%	94.2%	95.8%	106%	95.5%	96.9%	99.2%	102%	69.3%	98.5%	101%	91.7%	93.5%	92.4%	92.3%	78.7%	102%	100%	90.4%	111%
Cc1ccc2nc3c(n2c1)C(=O)C(=O)c1ccccc1-3	-89.5% (active)	-48.3% (active)	-85.2% (active)	-48.8% (active)	-91.3% (active)	-78.2% (active)	-71.1% (active)	-90.1% (active)	-90.3% (active)	-81.3% (active)	-70.1% (active)	-39.1% (active)	-70.2% (active)	-77.7% (active)	-86% (active)	-24.5% (active)	-95.9% (active)	-89% (active)	-72% (active)	-86.4% (active)
O=C(O)c1ccc2cccnc2c1O	22.2%	11.1%	-7.97% (active)	11.4%	27.7%	21.6%	6.02% (active)	10.4%	-9.12% (active)	8.98% (active)	7.1% (active)	10.9%	23%	12.7%	8.23% (active)	1.21% (active)	0.767% (active)	0.979% (active)	3.31% (active)	44.6%
Cc1ccc(/C=C/C(=O)c2ccc(F)cc2)s1	90.8%	38.1%	78.9%	105%	84.8%	92.2%	88.5%	103%	90.3%	95.1%	67.3%	43.5%	90.9%	88%	51.6%	63.8%	90.6%	72.7%	58.3%	105%
CCCCCCC(CC#N)(CCC)CCCC (stereo not given)	121%	106%	100%	106%	106%	115%	39.5%	85.3%	104%	110%	108%	111%	88.7%	100%	104%	92.2%	105%	101%	89.8%	104%
